Assay results reported in PubChem BioAssay (NCATS).
Values without a mark were called inactive. Inconclusive results are not listed. Where a call stands in place of a potency, no number is given. Activity calls are given as the source filed them. Calls come from the whole dose curve; as a rule, active = well fitted curve in the direction sought with a large enough effect; inconclusive = small, poorly fitted or top-dose-only effect, or another doubt; inactive = no such curve, though single readings can be large; an effect the other way counts as inactive or inconclusive.

How the values were obtained:
[1] = target: Arylsulfatase A (Homo sapiens) (UniProt P15289); assay: qHTS screen for enhancers of Arylsulfatase A (ASA1): LOPAC Validation Assay (AID 720538)
Procedure, shortened: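 SV40-transformed fibroblasts from an MLD patient (ASA-I179S) were treated with compound for 48 h at 37 C. They were then lysed with 0.5 mM pNCS substrate (final) for 14 h at room temperature and stopped with NaOH; signal read by fluorescence (Ex 525/Em 598 nm), with increase denoting enhanced activity.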

[2] = qHTS for compounds that reverse cellular toxicity of Amyloid beta (A-beta) peptide in yeast: LOPAC Validation Assay (AID 720559)
Procedure, shortened: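 Yeast expressing toxic A-beta grown with pinned compounds at 30 C for 48 hr. Growth measured as absorbance at 600 nm; data normalized to DMSO and to an equimolar FeCl3/clioquinol mixture as positive control.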

[3] = qHTS for Activators of Parkin Expression: LOPAC Validation Assay (NLuc Reporter) (AID 720572)
Procedure, shortened: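 Compound effects on Parkin promoter activity were measured as NanoLuc luminescence after 24 h at 37 C. The neuronal reporter line also carried FLuc, which was read first. LOPAC compounds were tested at 7 concentrations, with normalization to DMSO (0%) and positive control (100%).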

[4] = qHTS for Activators of Parkin Expression: LOPAC Validation Assay (FLuc Reporter) (AID 720573)
Procedure, shortened: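 Neuronal cell line stably expressing FLuc/NLuc coincidence reporter under the Parkin promoter, 1,500 cells/well, dosed 24 h after seeding in 7-point series for 24 h at 37 C. FLuc luminescence read; normalized to DMSO and positive control (100%).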

[5] = target: T1, Hexokinase-4 (Homo sapiens) + Glucokinase regulatory protein (Homo sapiens) (UniProt P35557+Q14397); assay: qHTS assay for inhibitors of recombinant human GCK-GKRP interaction: Diaphorase-coupled assay (AID 743205)
Procedure, shortened: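 Compounds pre-incubated 20 min with substrate, then 10 nM GST-GCK with 10 nM FLAG-GKRP added. GCK activity coupled via G6PDH and diaphorase to resorufin (5 mM glucose, 0.4 mM ATP, 0.15 mM NADP+, pH 7.6), read kinetically over 30 minutes at Ex 525/Em 590 nm.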

[6] = target: T1, Hexokinase-4 (Homo sapiens) + Glucokinase regulatory protein (Homo sapiens); assay: qHTS assay for inhibitors of recombinant human GCK-GKRP interaction: ADP-Glo assay (AID 743206)
Procedure, shortened: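 Pin-transferred compounds meet a 15 nM GST-GCK/15 nM FLAG-GKRP/2 uM S6P mix (dispense concentrations). ATP is then added to 0.4 mM final with 5 mM glucose, and the reaction runs 60 min at room temperature. ADP is quantified luminescently.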

[7] = target: T1, Hexokinase-4 (Homo sapiens) + Glucokinase regulatory protein (Homo sapiens); assay: qHTS assay for inhibitors of recombinant human GCK-GKRP interaction: HTRF assay (AID 743207)
Procedure, shortened: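 HTRF binding of 5 nM GST-GCK and 5 nM FLAG-GKRP with 2 uM S6P in pH 7.1 Hepes buffer (MgCl2, KCl, DTT, Tween 20, BSA). Anti-FLAG XL665 and anti-GST donor added, 60 min at room temperature; 665/615 nm read, normalized to with- and without-GCK controls.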

[8] = qHTS Assay for Identifying Gametocytocidal Compounds (AID 743244); note: potency is the fitted concentration of half-maximal effect;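 for max response: actives lower the fluorescent signal which means gametocytes are killed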; conditions: P. falciparum 3D7 stage III-V gametocytes, alamarBlue, 72 h; max response: active compounds read low
Procedure, shortened: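 Late gametocytes (III–V), P. falciparum 3D7; 72 h drug, then 24 h alamarBlue; resazurin reduction read by fluorescence.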

Sequence of Arylsulfatase A (Homo sapiens) (P15289 whole entry, looked up): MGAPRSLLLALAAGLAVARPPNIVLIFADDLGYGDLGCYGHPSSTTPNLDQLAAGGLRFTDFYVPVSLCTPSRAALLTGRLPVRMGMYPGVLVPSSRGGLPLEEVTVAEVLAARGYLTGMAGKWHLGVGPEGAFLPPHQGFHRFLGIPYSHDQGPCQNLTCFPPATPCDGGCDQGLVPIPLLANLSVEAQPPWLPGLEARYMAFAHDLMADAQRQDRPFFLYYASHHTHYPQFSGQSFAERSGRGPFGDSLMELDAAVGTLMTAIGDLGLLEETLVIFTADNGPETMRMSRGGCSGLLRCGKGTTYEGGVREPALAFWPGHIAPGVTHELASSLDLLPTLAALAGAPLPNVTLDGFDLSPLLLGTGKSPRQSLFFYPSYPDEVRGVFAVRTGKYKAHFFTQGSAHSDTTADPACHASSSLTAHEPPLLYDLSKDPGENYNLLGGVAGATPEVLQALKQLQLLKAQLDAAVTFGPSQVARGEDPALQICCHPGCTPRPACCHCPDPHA
T1 sequence (P35557 whole entry, looked up): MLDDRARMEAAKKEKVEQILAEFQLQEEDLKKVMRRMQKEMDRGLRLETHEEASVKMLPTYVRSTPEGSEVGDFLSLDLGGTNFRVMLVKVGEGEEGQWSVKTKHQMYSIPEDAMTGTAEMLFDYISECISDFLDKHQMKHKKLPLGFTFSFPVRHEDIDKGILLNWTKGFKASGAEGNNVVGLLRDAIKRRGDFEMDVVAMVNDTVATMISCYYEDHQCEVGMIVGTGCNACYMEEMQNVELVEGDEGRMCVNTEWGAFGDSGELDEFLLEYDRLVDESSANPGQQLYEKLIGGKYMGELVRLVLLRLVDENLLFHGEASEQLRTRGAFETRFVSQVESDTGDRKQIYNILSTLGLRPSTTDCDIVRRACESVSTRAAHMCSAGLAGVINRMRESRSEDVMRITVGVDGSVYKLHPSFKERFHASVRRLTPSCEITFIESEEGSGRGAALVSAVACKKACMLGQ
T1 sequence (Q14397 whole entry, looked up): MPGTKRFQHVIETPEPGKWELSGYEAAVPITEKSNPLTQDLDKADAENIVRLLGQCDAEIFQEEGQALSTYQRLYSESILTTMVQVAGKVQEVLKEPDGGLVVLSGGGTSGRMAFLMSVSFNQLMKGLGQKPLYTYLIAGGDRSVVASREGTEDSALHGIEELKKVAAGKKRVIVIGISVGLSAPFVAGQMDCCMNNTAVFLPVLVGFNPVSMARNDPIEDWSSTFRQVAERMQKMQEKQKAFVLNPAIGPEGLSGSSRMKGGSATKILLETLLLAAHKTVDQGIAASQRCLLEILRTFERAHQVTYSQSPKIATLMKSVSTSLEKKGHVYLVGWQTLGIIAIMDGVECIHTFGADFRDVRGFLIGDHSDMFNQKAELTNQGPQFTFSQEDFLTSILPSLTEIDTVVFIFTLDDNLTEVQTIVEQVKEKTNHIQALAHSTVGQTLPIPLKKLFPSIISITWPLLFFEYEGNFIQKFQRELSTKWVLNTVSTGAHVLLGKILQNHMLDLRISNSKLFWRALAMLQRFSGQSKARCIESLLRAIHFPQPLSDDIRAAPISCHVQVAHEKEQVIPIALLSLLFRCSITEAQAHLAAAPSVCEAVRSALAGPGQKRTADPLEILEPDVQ

Row | Structure (SMILES) | Potency [1] | outcome [2] | Potency [3] | outcome [4] | Potency [5] | outcome [6] | outcome [7] | max response [8] [%] | Potency [8]
1 | C[N+]1(C)CCc2cc3c(cc2[C@H]1[C@@H]1OC(=O)c2c1ccc1c2OCO1)OCO3 | inactive | inactive | inactive | inactive | inactive | inactive | inactive | 19.2 | 
2 | C[C@@H]1[C@@H]2Cc3ccc(O)cc3[C@@]1(C)CCN2CC1CC1 | inactive | inactive | inactive | inactive | inactive | inactive | inactive | 29.7 | 
3 | NC(Cc1ccc(N(CCCl)CCCl)cc1)C(=O)O (stereo not drawn) | inactive | inactive | inactive | inactive | inactive | inactive | inactive | 8.23 | 
4 | O=S1(=O)N(CCN2CC=C(c3c[nH]c4cc(F)ccc34)CC2)c2cccc3c2N1CCC3 | inactive | inactive | inactive | inactive | inactive | inactive | inactive |  | 
5 | OCc1cnc[nH]1 | inactive | inactive | inactive | inactive | inactive | inactive | inactive | 26.7 | 
6 | CCS(=O)(=O)Nc1cccc(C(=C2CCCCC2)c2cnc[nH]2)c1 | inactive | inactive | inactive | inactive | inactive | inactive | inactive |  | 
7 | NC(N)=Nc1ccc2[nH]c3c(c2c1)C[C@@]1(O)[C@H]2Cc4ccc(O)c5c4[C@@]1(CCN2CC1CC1)[C@H]3O5 | inactive | inactive | inactive | inactive | inactive | inactive | inactive |  | 
8 | CC(C)[C@@]1(NC(=O)[C@@H]2C[C@@H]3c4cccc5[nH]cc(c45)C[C@H]3N(C)C2)O[C@@]2(O)[C@@H]3CCCN3C(=O)[C@H](Cc3ccccc3)N2C1=O | inactive | inactive | inactive | inactive | inactive | inactive | inactive |  | 5.01 µM (active)
9 | COc1ccc2c(c1)C13CCCCC1C(C2)N(C)CC3 (stereo not drawn) | inactive | inactive | inactive | inactive | inactive | inactive | inactive | 9.94 | 
10 | CC(C)(O)[C@@H]1C2OC(=O)[C@@H]1[C@]1(O)C[C@H]3O[C@]34C(=O)O[C@H]2[C@]14C (tested in a mixture with another compound) | inactive | inactive | inactive | inactive | inactive | inactive | inactive | 18.2 | 
11 | c1ccc2c(c1)[I+]c1ccccc1-2 | inactive | inactive | inactive | inactive | inactive | inactive | inactive |  | 0.166 µM (active)
12 | C[N+](C)(C)CC#CCN1CCCC1=O | inactive | inactive | inactive | inactive | inactive | inactive | inactive | -2.31 | 
13 | CCCN(CCC)[C@@H]1CCc2cccc(O)c2C1 | inactive | inactive | inactive | inactive | inactive | inactive | inactive |  | 
14 | COc1cc(CC(C)N)c(OC)cc1I (stereo not drawn) | inactive | inactive | inactive | inactive | inactive | inactive | inactive | 3.52 | 
